Laboratory results taken from PubChem BioAssay (NCI).
About 79,000 compounds went through this panel and 15% of them were active in at least one assay; those are over-represented in the sample as a whole. The source made the active and inactive calls. Rule as the data show it: active = growth inhibition above about 70%; inactive = the rest.

Key:
[1] = NCI Yeast Anticancer Drug Screen. Data for the rad50 strain (AID 155);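 also: 0% = growth of vehicle-only cultures of the same strain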; details: S. cerevisiae rad50 strain growth inhibition, active compounds read high
Outline: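 A DNA repair-deficient yeast mutant serves as the test organism; compound-induced growth inhibition is calculated against vehicle-treated cells.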

[2] = NCI Yeast Anticancer Drug Screen. Data for the mec2-1 strain (AID 157); details: S. cerevisiae mec2-1 strain, active compounds read high
Outline: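 Yeast mec2-1 mutant treated with compound. Readout: growth inhibition vs vehicle controls.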

[3] = NCI Yeast Anticancer Drug Screen. Data for the sgs1 mgt1 strain (AID 161);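 also: 0% = growth of cultures given vehicle only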; details: S. cerevisiae sgs1 mgt1 strain, active compounds read high
Outline: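 Read-out: growth inhibition vs vehicle controls. Cells: mutant yeast strain deficient in DNA damage repair.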

[4] = NCI Yeast Anticancer Drug Screen. Data for the cln2 rad14 strain (AID 165);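 also: 0% = growth equal to vehicle treated cultures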; details: S. cerevisiae cln2 rad14 strain, active compounds read high
Outline: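 cln2 rad14 yeast strain; compound exposure; growth inhibition read vs vehicle controls.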

[5] = NCI Yeast Anticancer Drug Screen. Data for the bub3 strain (AID 167); details: S. cerevisiae bub3 mutant strain, active compounds read high
Outline: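 Inhibition values come from growth of compound-treated mutant yeast normalised to vehicle-treated controls.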

[6] = NCI Yeast Anticancer Drug Screen. Data for the mlh1 rad18 strain (AID 175); details: S. cerevisiae mlh1 rad18 strain growth inhibition, active compounds read high
Outline: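 Yeast w/ defined DNA-repair lesions; compound exposure; growth vs vehicle controls → % inhibition.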

[7] = at 5.0 µM (retest, dose inferred, filed as 0.5)
[8] = at 50.0 µM (retest, dose inferred, filed as 5.0)

Measured: growth inhibition

Cc1cc(S(=O)(=O)Nc2n[nH]c(-c3ccccn3)n2)c(S)cc1Cl
active: [1]; [8] 92% | [1]; at 50.0 µM 73.8% | [2]; [8] 84% | [3]; [8] 88% | [4]; [8] 85% | [5]; [8] 93% | [6]; [8] 88%
inactive: [1]; [7] -10% | [2]; [7] 27% | [2]; at 50.0 µM 53.8% | [3]; [7] 18% | [3]; at 50.0 µM 55% | [4]; [7] -4% | [4]; at 50.0 µM 49% | [5]; [7] -29% | [5]; at 50.0 µM 69.3% | [6]; [7] 0% | [6]; at 50.0 µM 56%

O=C(O)c1ccccc1C1c2ccccc2Oc2ccccc21
inactive: [1]; [7] 36% | [1]; [8] 5% | [2]; [7] -2% | [2]; [8] 16% | [3]; [7] -3% | [3]; [8] 3% | [4]; [7] 5% | [4]; [8] 6% | [5]; [7] 7% | [5]; [8] 17% | [6]; [7] 0% | [6]; [8] 7%
active: [1]; at 50.0 µM 95.4% | [2]; at 50.0 µM 94% | [3]; at 50.0 µM 95.4% | [4]; at 50.0 µM 97.3% | [5]; at 50.0 µM 91.2% | [6]; at 50.0 µM 95.8%

COc1cccc(C=O)c1O
inactive: [1]; [7] 6% | [2]; [7] -3% | [2]; [8] 21% | [2]; at 50.0 µM 1.05% | [3]; [7] 1% | [3]; [8] 29% | [3]; at 50.0 µM 17.5% | [4]; [7] 1% | [4]; [8] 23% | [4]; at 50.0 µM -23.5% | [5]; [7] -6% | [5]; [8] 0% | [5]; at 50.0 µM -9.35% | [6]; [7] 1% | [6]; [8] 66% | [6]; at 50.0 µM 62.5%
active: [1]; [8] 75% | [1]; at 50.0 µM 74.6%

Nc1ncnc2c1ncn2C1OCC(O)C1O (configuration not stated)
inactive: [1]; [7] 24% | [1]; [8] 66% | [2]; [7] 33% | [2]; [8] 68% | [3]; [7] 20% | [4]; [7] 29% | [4]; [8] 58% | [4]; at 50.0 µM 64.5% | [5]; [7] 20% | [6]; [7] 21%
active: [1]; at 50.0 µM 81.6% | [2]; at 50.0 µM 78.2% | [3]; [8] 74% | [3]; at 50.0 µM 72.9% | [5]; [8] 82% | [5]; at 50.0 µM 82.7% | [6]; [8] 86% | [6]; at 50.0 µM 82.2%
